From PubChem BioAssay (Tox21)
Records with an inconclusive call do not appear. Activity calls are given as the source filed them. The call rests on the fitted dose curve.
On the % scale 0 is the no-effect control and ±100 the full control effect; potency means the concentration at half of the fitted maximal effect.

Assay: qHTS assay to identify small molecule agonists of H2AX - cell viability counter screen (AID 1224847); further: nearly all actives have a fitted effect of over 30% in size; on activity change, negative = cytotoxicity: top concentration of the series differs between compounds
Details: CHO-K1 viability, CellTiter-Glo luminescence, 3 h; series mostly up to 154 µM; activity change, negative = cytotoxicity: at the top concentration
Text: National Center for Advancing Translational Sciences [NCATS]
NIH Chemical Genomics Center [NCGC]
U.S. Environmental Protection Agency [EPA]
National Institutes of Environmental Health Sciences [NIEHS]
National Toxicology Program [NTP]
U.S. Food and Drug Administration [FDA]
HTRF phospho-H2AX (Ser139) assay (Cisbio Bioassays, US) enables the quantitative detection of the histone variant H2AX when phosphorylated on serine 139. When double-stranded DNA breaks, either by ionizing radiation or endogenous physiological processes, H2AX becomes phosphorylated at Ser139. This phospho-Ser139 serves as a sensitive biomarker for the detection of such breaks, localizing the site of DNA repair. So, HTRF phospho-H2AX Ser139 is a pertinent assay to study genome stability, the cell cycle, DNA repair, and it serves as a biomarker for cancer, and to understand aging. Wild type CHO-K1 cells were used to identify the inducers of Phospho-H2AX Ser 139 from the Tox21 compound collections. Also cytotoxicity of the Tox21 10K compound library against the CHO-K1 cell line was tested by measuring the cell viability using CellTiter-Glo assay (Promega, Madison, WI).
Tox21 Assay Protocol Summary:
The CHO-K1 cells suspended in culture medium containing 10% FBS were dispensed at 1000 cells/ 3 ul/well in 1536-well white wall/solid bottom plates (Greiner Bio-One North America, NC) using a Multidrop Combi (Thermo Fisher Scientific Inc., Waltham, MA). After the assay plates were incubated at 37C overnight, 23 nl of compounds at 15 concentrations (from 5-48 columns) or positive control (from 1 to 4 columns) were transferred to the assay plates using a Pintool station (Wako, San Diego, CA) into each well resulting in a final DMSO concentration of 0.76%. After 3hr incubation at 37C, 3 uL/well CellTiter-Glo luminescent cell viability reagent (Promega Corporation, Madison, WI) was added using a Flying Reagent Dispenser (FRD) (Aurora Discovery, CA). After incubation at room temperature for 30 min, the luminescence intensity was read using a ViewLux plate reader (PerkinElmer, Waltham, MA).
For `Cc1nc(N)nc(N)c1-c1ccc(Cl)c(Cl)c1`, the Potency was 1.24 µM (active). For `N#CSCC(=O)O`, the “activity change, negative = cytotoxicity” value was -1.45% [at 70.9 µM] (inactive). For `COc1ccccc1N1CCN(CCCNc2cc(=O)n(C)c(=O)n2C)CC1`, the “activity change, negative = cytotoxicity” value was -0.51% [at 70.9 µM] (inactive). In the case of `CCOC(=O)C(Br)c1ccccc1` (stereo not given), the “activity change, negative = cytotoxicity” value is reported as -2.92% (inactive). In the case of `NS(=O)(=O)c1cc(-c2nn[nH]n2)c(NCc2cccs2)cc1Cl`, the “activity change, negative = cytotoxicity” value is reported as 10.2% [at 70.9 µM] (inactive). For `CO[C@@]1(NC(=O)CSCC#N)C(=O)N2C(C(=O)O)=C(CSc3nnnn3C)CS[C@@H]21`, the “activity change, negative = cytotoxicity” value was 0.154% [at 70.9 µM] (inactive). In the case of `C1CCOC1`, the “activity change, negative = cytotoxicity” value is reported as -1.58% (inactive). For `OCCN(CCO)c1ccccc1`, the “activity change, negative = cytotoxicity” value was -0.855% (inactive). In the case of `CNCCC(Oc1ccccc1OC)c1ccccc1` (stereo not given), the “activity change, negative = cytotoxicity” value is reported as 0.41% [at 70.9 µM] (inactive). In the case of `CC(=O)N[C@@H](CC(C)C)C(=O)O`, the “activity change, negative = cytotoxicity” value is reported as 4.71% [at 70.9 µM] (inactive). For `CCNCCO`, the “activity change, negative = cytotoxicity” value was 0.296% (inactive). In the case of `CCCCCCCOC(=O)CCC`, the “activity change, negative = cytotoxicity” value is reported as 6.4% (inactive). With `O=C1N(c2ccccc2)c2ccccc2C1(Cc1ccncc1)Cc1ccncc1` the “activity change, negative = cytotoxicity” value was -0.746% [at 70.9 µM] (inactive). For `FC(F)(F)C(F)(F)C(F)(F)C(F)(F)C(F)(F)C(F)(F)C(F)(F)C(F)(F)Br`, the “activity change, negative = cytotoxicity” value was 5.21% [at 70.9 µM] (inactive). With `CC[C@H]1CC[C@H](NCc2cc3c(cc2OC)[C@H]2C[C@H]2C(=O)N3C)[C@H](c2ccccc2)N1` the “activity change, negative = cytotoxicity” value was 1.34% (inactive). For `COc1nc(C)nc(NC(=O)NS(=O)(=O)c2ccccc2OCCCl)n1`, the “activity change, negative = cytotoxicity” value was 3.19% (inactive). With `O=C(O)[C@@H]1CSCN1` the “activity change, negative = cytotoxicity” value was -0.76% [at 70.9 µM] (inactive). For `C=C(C)C(=O)OCCOP(=O)(O)O`, the “activity change, negative = cytotoxicity” value was -0.411% (inactive). With `CCCCOc1cc(C(=O)NCCN(CC)CC)c2ccccc2n1` the “activity change, negative = cytotoxicity” value was -2.71% [at 70.9 µM] (inactive). In the case of `C=CCCCCCCCCO`, the “activity change, negative = cytotoxicity” value is reported as -9.69% (inactive). In the case of `CN(CCCN1c2ccccc2CCc2ccccc21)CC(=O)c1ccc(Cl)cc1`, the “activity change, negative = cytotoxicity” value is reported as 2.49% [at 70.9 µM] (inactive). In the case of `Nc1ccc(Oc2ccc(N)c(N)c2)cc1`, the “activity change, negative = cytotoxicity” value is reported as -1.74% (inactive). In the case of `CCOc1ccc(NS(=O)(=O)c2ccc(N)cc2)nn1`, the “activity change, negative = cytotoxicity” value is reported as 4.65% [at 70.9 µM] (inactive). In the case of `Cc1onc(-c2ccccc2)c1C(=O)Cl`, the “activity change, negative = cytotoxicity” value is reported as 3.17% [at 70.9 µM] (inactive). For `CC(C)NC[C@@H](O)COc1cccc2ccccc12`, the “activity change, negative = cytotoxicity” value was -0.196% [at 70.9 µM] (inactive). For `O=C(C(Cl)Cl)N1CCOC12CCCCC2`, the “activity change, negative = cytotoxicity” value was 1.54% (inactive). For `O=S(=O)(O)C(F)(F)F`, the “activity change, negative = cytotoxicity” value was 0.639% (inactive). For `CCCCNC(=S)NCCCC`, the “activity change, negative = cytotoxicity” value was 12.8% (inactive). For `CCCS(=O)c1ccc2nc(NC(=O)OC)[nH]c2c1` (stereo not given), the “activity change, negative = cytotoxicity” value was -15.6% [at 70.9 µM] (inactive). With `OCc1ccccc1O` the “activity change, negative = cytotoxicity” value was 0.473% [at 70.9 µM] (inactive). With `CC/C=C\CCOC(=O)C(C)C` the “activity change, negative = cytotoxicity” value was -1.13% (inactive). For `Cc1c[nH]c(=S)[nH]c1=O`, the “activity change, negative = cytotoxicity” value was -0.201% (inactive). With `FC(F)(F)C(Cl)(Cl)Cl` the “activity change, negative = cytotoxicity” value was 4.04% (inactive). With `C=Cc1ccccc1` the “activity change, negative = cytotoxicity” value was -0.0106% (inactive). With `CC(C)OC(C)C` the “activity change, negative = cytotoxicity” value was -0.259% (inactive). In the case of `COc1ccccc1OCC(O)COC(N)=O` (stereo not given), the “activity change, negative = cytotoxicity” value is reported as -1.51% [at 70.9 µM] (inactive). With `NNS(=O)(=O)c1ccc(Oc2ccc(S(=O)(=O)NN)cc2)cc1` the “activity change, negative = cytotoxicity” value was 10.5% (inactive). For `C=CCCC=C`, the “activity change, negative = cytotoxicity” value was 0.149% (inactive). For `COc1cc(Cl)ccc1Cl`, the “activity change, negative = cytotoxicity” value was 0.216% (inactive). In the case of `CCN(CC)CCOc1ccc(Cc2ccccc2)cc1`, the “activity change, negative = cytotoxicity” value is reported as -10.2% [at 70.9 µM] (inactive).
